24 compounds from PubChem BioAssay can be followed below.

Molecules are shown by their SMILES. Calls of active or inactive are those of the source. How the calls were made is not given here.

The subject of this assay is Aerobactin synthetase IucA (Klebsiella pneumoniae hvKP1). Briefly: IucA enzyme inhibition, primary screen, biochemical, Spectrum library (AID 1346200).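 Further: 100% = wells without compound and 0% = wells lacking enzyme.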 The settings on record: malachite green pyrophosphate, A620, at 8 µM, active compounds read low.
Turning to `CC(=O)Oc1c2c(c3c(c1CC=C(C)C)O[C@]14C(=C[C@@H]5CC1C(C)(C)OC4(C/C=C(\C)C(=O)O)C5=O)C3=O)OC(C)(CCC=C(C)C)C=C2` (some centres undefined), the activity remaining is 112% (inactive).

Consider `CC(C)=CCc1c(O)cc2occ(-c3ccc4c(c3)OCO4)c(=O)c2c1O`, for which the activity remaining was 114% (inactive).

In the case of `COc1ccc2nc(S(=O)Cc3ncc(C)c(OC)c3C)[nH]c2c1` (centres undefined), the activity remaining is 126% (inactive).

`COc1cc(C(=O)N2CCOCC2)cc(OC)c1OC`: the activity remaining is 111% (inactive).

With `O=c1c(O)c(-c2ccc(O)cc2)oc2ccccc12`, the activity remaining was 104% (inactive).

Consider `COc1ccc2c(c1)OCC(Cc1ccc(OC)c(OC(C)=O)c1)C2=O` (centres undefined), for which the activity remaining is 113% (inactive).

As to `CC(=O)O[C@H]1C[C@@H](OC(C)=O)C(C)(C)C2C[C@@H](OC(C)=O)[C@]3(C)C(CC[C@@]4(C)[C@H](c5ccoc5)OC(=O)[C@H]5O[C@]543)[C@]21C` (some centres undefined), the activity remaining was 103% (inactive).

As to `C[C@@H]1[C@H]2[C@H](O[C@@H]3O[C@H](CO)[C@@H](O)[C@H](O)[C@H]3O)OC=C(C(=O)O)[C@H]2C[C@@H]1O`, the activity remaining was 120% (inactive).

As for `COC(=O)c1c(C)cc(O)cc1O`, the activity remaining was 89.5% (inactive).

Regarding `CN(C)CCOC(c1ccc(Cl)cc1)c1ccccn1` (centres undefined), the activity remaining is 115% (inactive).

As to `CCCCC(=O)O[C@H]1CCC2C3CCc4cc(O)ccc4C3CC[C@@]21C` (some centres undefined), the activity remaining is 97.5% (inactive).

On to `CN(C(=O)CN(CCO)CC(=O)N(C)C(C)(C)Cc1ccccc1)C(C)(C)Cc1ccccc1`, for which the activity remaining was 101% (inactive).

Consider `CN(C)CCN(Cc1ccccc1)c1ccccn1`, for which the activity remaining is 109% (inactive).

Turning to `COc1ccc(C2Sc3ccccc3N(CCN(C)C)C(=O)C2OC(C)=O)cc1` (centres undefined), the activity remaining is 114% (inactive).

`CC1(C)OC(=O)NC1=O`: the activity remaining was 115% (inactive).

`CC[C@]1(O)CC2CN(CCc3c([nH]c4ccccc34)[C@@](C(=O)OC)(c3cc4c(cc3OC)N(C=O)[C@H]3[C@@](O)(C(=O)OC)[C@H](OC(C)=O)[C@]5(CC)C=CCN6CC[C@]43[C@@H]65)C2)C1` (some centres undefined): the activity remaining is 82.4% (inactive).

On to `COC1=CC(=O)C=C(OC)C1=O`, for which the activity remaining was 99.1% (inactive).

Consider `COc1ccc2c(c1)O[C@@H]1COc3cc(OC)c(OC)cc3[C@@H]1C2=O`, for which the activity remaining is 111% (inactive).

Consider `CN(C)CCCO[C@H]1[C@@H](C(O)CO)OC2OC(C)(C)O[C@@H]21` (some centres undefined), for which the activity remaining was 95% (inactive).

As for `O=C(O)CN(CCN(CC(=O)O)CC(=O)O)CC(=O)O`, the activity remaining was 108% (inactive).

In the case of `Nc1nc(N)c2nc(CNc3ccc(C(=O)NC(CCC(=O)O)C(=O)O)cc3)cnc2n1` (centres undefined), the activity remaining was 102% (inactive).

For `CC(CCC(=O)O)[C@H]1CCC2C3C(C[C@H](O)[C@@]21C)[C@@]1(C)CC[C@@H](O)C[C@H]1C[C@H]3O` (some centres undefined), the activity remaining was 99.6% (inactive).

As to `O=C1C(O)=C(O)C(=O)C(O)=C1O`, the activity remaining is 125% (inactive).

As to `COc1ccc(-c2oc3cc(OC)c(OC)c(OC)c3c(=O)c2OC)cc1`, the activity remaining is 115% (inactive).
